Sfp PPTase inh: inhibitors of Bacillus subtilis Sfp phosphopantetheinyl transferase | Potency, µM, for the others: largest response in the series, negative = inhibition, hits mostly inhibitors | Q9F4F7 | AID 1490 | hit rate 3.5% among 310,000 | Biochemical Sfp PPTase activity, qHTS;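 further: the enzyme is Sfp with the accession as filed and its product quenches rhodamine fluorescence; 0% = enzyme reaction without inhibitor and -100% = no enzyme wells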
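Step 1, compound plus 15 nM Sfp-PPTase, 15 min, room temperature. Step 2, add rhodamine-CoA (5 uM) and BHQ-2-YbbR (12.5 uM). Step 3, read 525/598 nm fluorescence at 0 and 30 min.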
PLK1 PBD block: PLK1 (human) polo-box domain binding inhibition. Potency, µM, without a hit: max response, negative = inhibition, actives largely listed as inhibitors. P53350. Plk1 PBD binding of FITC phosphopeptide, fluorescence polarization. AID 720504. hit rate 2.8% among 360,000; further: series mostly up to about 57 µM; nearly all actives have a fitted effect of over 65% in size
ALDH1A1 inh: blocks purified human ALDH1A1 activity | Purified ALDH1A1, NADH fluorescence, propionaldehyde substrate | P00352 | hit rate 7.3% among 220,000 | Potency, µM (top dose mostly 75.3 µM), without a hit: top-dose activity, negative = inhibition, hits mostly inhibitors | AID 1030; active means well fitted inhibition curve with a large enough effect, not every such curve was filed as active; inconclusive means small, poorly fitted or top-dose-only effect, or another doubt; inactive means no such curve, though single readings can be large or run the other way;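 further: plate controls were no enzyme wells and a reference inhibitor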
Gal4-VP16 FLuc: Gal4-VP16 reporter inhibition counter-screen | Potency, µM (top dose mostly 53.6 µM), without a hit: top-dose activity, negative = inhibition, most hits filed as inhibitors | Drosophila S2 Gal4-VP16 UAS-luciferase, luminescence, 20 h | hit rate 3.5% among 310,000;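 further: Gal4-VP16 expression switched on by copper sulfate through the metallothionein promoter; nearly all actives have a fitted effect of over 50% in size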
RORg inh: inhibitors of mouse ROR gamma transcriptional activity | P51450 | Drosophila S2 Gal4-RORgamma UAS-luciferase reporter, 20 h | Potency, µM (doses to about 53.6 µM), for the others: top-dose activity change, negative = inhibition, most hits filed as inhibitors | hit rate 5.4% among 310,000 | AID 2551; further: nearly all actives have a fitted effect of over 60% in size
Target sequence (P51450 whole entry, looked up, the tested form may be a part): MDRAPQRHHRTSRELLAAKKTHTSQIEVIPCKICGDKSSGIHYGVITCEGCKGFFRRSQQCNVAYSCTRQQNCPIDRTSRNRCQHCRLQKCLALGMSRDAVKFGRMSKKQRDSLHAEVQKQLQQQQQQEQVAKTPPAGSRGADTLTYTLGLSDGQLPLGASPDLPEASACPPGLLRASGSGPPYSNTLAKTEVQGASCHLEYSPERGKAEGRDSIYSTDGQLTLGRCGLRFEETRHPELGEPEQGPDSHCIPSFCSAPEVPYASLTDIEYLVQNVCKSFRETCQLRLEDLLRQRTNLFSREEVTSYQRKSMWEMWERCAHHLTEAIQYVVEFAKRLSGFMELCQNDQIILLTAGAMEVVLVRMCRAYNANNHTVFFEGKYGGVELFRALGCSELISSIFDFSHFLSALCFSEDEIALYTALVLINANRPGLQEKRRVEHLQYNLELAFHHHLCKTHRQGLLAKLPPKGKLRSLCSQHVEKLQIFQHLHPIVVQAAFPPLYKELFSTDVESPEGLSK
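In this cell-based reporter format, copper sulfate (700 uM final) drives Gal4–ROR gamma fusion expression from a metallothionein promoter in Drosophila Schneider cells; compounds preincubated 1 hr, reporter read after 20 hr at ambient temperature.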
Numbers without * were called inactive; ? = inconclusive; · = not tested or not shown; ! = not confirmed by another sample; [ ] = dose if it differs, or a comment. In the library only some 12% were active in any assay of this set; here they are far more common. Unless noted, the call rests on the fitted dose curve; in most records, active means well fitted curve in the direction sought with a large enough effect; inconclusive means small, poorly fitted or top-dose-only effect, or another doubt; inactive means no such curve, though single readings can be large; an effect the other way counts as inactive or inconclusive. Unless noted, on the % scale 0 is the no-effect control and ±100 the full control effect; potency means the concentration at half of the fitted maximal effect.

SMILES	Sfp PPTase inh	PLK1 PBD block	ALDH1A1 inh	Gal4-VP16 FLuc	RORg inh
COc1ccc(Cn2c(O)c(C=Nc3ccccc3C(=O)O)c3ccccc3c2=O)cc1	-26.0%	?	·	-3.8%	?
c1cc2c3c(cccc3c1)NC1(CCCCCC1)N2	8.8%	-16.1%	3.16µM*	-4.2%	-29.6%
C[C@H](NC(=O)c1nc[nH]c1C(=O)N[C@@H](C)c1ccccc1)C(=O)OC(C)(C)C	11.6%	-2.7%	4.47µM*	6.31µM*	2.82µM*
COCCNC(=S)NNc1ccc(Cl)c(C(=O)O)c1	3.98µM*	26.7µM*	8.91µM*	0.9%	-7.3%
O=C1C2C3C=CC(C2C(=O)N1c1cccc(O)c1)C1C2C(=O)N(c4cccc(O)c4)C(=O)C2C31 (stereo not drawn)	8.3%	-3.3%	1.41µM*	5.5%	15.9%
O=C(O)CCC(=O)N1N=C(c2ccc(Br)cc2)CC1c1cccc(Br)c1 (stereo not drawn)	-14.9%	-17.6%	·	-4.0%	1.4%
CC(=O)N1CCN(c2ccc([N+](=O)[O-])c(NCC3CCCO3)c2)CC1 (stereo not drawn)	-1.5%	2.1%	5.1%	-14.4%	3.9%
O=[N+]([O-])c1ccc(CN2CCCCCC2)cc1	10.7%	-6.6%	·	-1.6%	-42.2%
Cc1cc(S(=O)(=O)N2CCN(c3ccccc3F)CC2)ccc1-n1cnnn1	-8.3%	-1.6%	·	-23.2%	?
CN1CCCC(C)(C(=O)Nc2cccc(Oc3ccccc3)c2)C1 (stereo not drawn)	·	-11.0%	·	·	·
COc1cccc(-c2cccc3c2NC(=O)C3(C)Cc2cccc(F)c2)c1 (stereo not drawn)	·	-4.1%	·	·	·
O=C(CSc1nc2[nH]c(=O)cc(O)c2s1)Nc1nccs1	·	-15.4%	·	·	·
COc1ccc(/C=C/C(=O)Nc2ccc(NC(C)=O)cc2)cc1S(=O)(=O)N1CCOCC1	9.5%	29.9µM*	·	-2.7%	6.1%
COc1ccc(CNc2ccc(Br)cc2)cc1	56.2µM*	4.8%	7.7%	-18.4%	9.7%
COC(=O)CCCOc1ccc(Cl)cc1Cl	-3.0%	·	12.5%	4.0%	11.0%
Cc1cc(Oc2ccc(=O)n(C)n2)nc(SCCOc2ccccc2)n1	6.6%	-7.4%	·	6.9%	24.3%
Cc1ccc(C(=O)O)cc1NC(=O)c1ccc2c(c1)C(=O)N(c1ccc([N+](=O)[O-])cc1)C2=O	-5.5%	-6.0%	·	-1.6%	-6.9%
COc1ccc(S(=O)(=O)NCc2ccccn2)cc1Br	3.6%	-6.1%	·	-0.1%	-4.5%
CN(c1cccc(NC(=O)c2ccc(N(C)S(=O)(=O)c3ccccc3)cc2)c1)S(C)(=O)=O	17.2%	11.9µM*	?	-10.8%	?
COc1ccc(OCCN2CCC(C(=O)NC(c3ccc(Cl)cc3)c3ncccc3C)CC2)cc1 (stereo not drawn)	·	1.9%	·	·	·
O=C(c1ccncc1)N1CCC2(CCCN(Cc3nccs3)C2)CC1	2.1%	·	7.6%	-17.1%	0.5%
COc1ccc2nc(NC(=O)c3c(C)noc3C)sc2c1	·	-9.8%	·	·	·
COc1ccc(C(=O)c2ccccc2)c(O)c1	-22.1%	1.8%	31.6µM*!	-13.5%	-9.5%
Cc1cc(F)cc(-c2cc(C(=O)NCc3ccccn3)[nH]n2)c1	·	-9.4%	·	·	·
O=C(NC(NC(=S)Nc1c(Cl)cccc1Cl)C(Cl)(Cl)Cl)OCc1ccccc1 (stereo not drawn)	14.3%	-3.5%	10µM*	?	-27.2%[10 µM]
SMILES	Sfp PPTase inh	PLK1 PBD block	ALDH1A1 inh	Gal4-VP16 FLuc	RORg inh
CCOC(=O)N/N=C/c1cn(Cc2ccc(Cl)cc2)c2ccccc12	22.0%	-10.9%	1.7%	?	-43.5%
Cc1ccc(C(=O)CNc2ccc(C)c(Cl)c2)cc1	-4.4%	-24.4%	10µM*	7.2%	2.9%
Cn1nnc2sc3c(c2c1=O)CCCC3	50.1µM*	?	12.6µM*	-7.3%	3.8%
Cc1ccccc1-c1nnc(-c2ccc(Br)cc2)o1	-0.7%	-2.8%	-15.7%	2.82µM*	-45.0%
COC(=O)c1ccc(C[n+]2ccccc2)cc1	16.1%	-11.5%	·	11.8%	0.1µM*
c1ccc(OCc2nnc3sc(C4COc5ccccc5O4)nn23)cc1 (stereo not drawn)	25.1µM*	23.8µM*	10µM*	-5.7%	23.7%
CCCCN1C(=O)C(CC(=O)NCCc2ccccn2)CC(C(=O)N(CC)CC)=C1C (stereo not drawn)	·	-3.6%	·	·	·
C[C@H](O)[C@@H]1C(=O)N2CCc3c([nH]c4ccccc34)[C@@H]2C[C@@H]1N(C)Cc1ccc2c(c1)OCO2	·	-4.0%	·	·	·
CCCS(=O)(=O)NC(=O)C1(C)CCCN(C(=O)COCc2ccccc2)C1 (stereo not drawn)	·	0.2%	·	·	·
CC1(C)Cc2c(C#N)c(SCC(=O)c3ccccc3)nc(N3CCOCC3)c2CS1	-7.7%	29.9µM*	12.6µM*	-7.4%	-17.1%
O=C1CC(Nc2ccc(N3CCOCC3)cc2)C(=O)N1CCc1ccccc1 (stereo not drawn)	3.3%	-2.5%	25.1µM*	-3.9%	9.1%
CCCCNc1c([N+](=O)[O-])cc(C(=O)O)cc1[N+](=O)[O-]	10.5%	-9.2%	-0.7%	3.4%	6.9%
COc1ccc(NC(=O)CCCn2cnc3ccccc3c2=O)cc1	50.1µM*	?	·	-5.4%	-4.7%
COCCCN1C(=O)C(CC(=O)NCC2CCCCC2)CC(C(=O)N(C)C)=C1C (stereo not drawn)	·	1.3%	·	·	·
CCN(CC(F)(F)C(F)F)S(=O)(=O)c1ccc(NC(=O)OC)cc1	23.3%	3.77µM*	9.7%	-6.8%	1.7%
CN1CCC2(CC1)N=C(c1ccc(F)cc1)C(=S)N2C(=O)c1ccc(C(C)(C)C)cc1	50.1µM*	23.8µM*	17.8µM*	?	12.6µM*
COCCNC(=O)CN1C(=O)/C(=C/c2ccccc2)Oc2ccc(C(C)(C)C)cc21	?	-3.5%	·	-8.1%	21.7%
Cc1ccc(S(=O)(=O)N2CCN(C(C)C(=O)Nc3ccccc3-c3ccccc3)CC2)cc1 (stereo not drawn)	10.0%	-15.5%	7.94µM*	-2.6%	14.3%
CC(C)(C)c1cc(/C=N/NC(=O)Cc2nc3ccccc3[nH]2)cc(C(C)(C)C)c1O	15.2%	-8.1%	-3.1%	-0.1%	-13.5%
COc1cccc(/C=N/Nc2ncnc3c2[nH]c2ccc(C)cc23)c1OC	-29.6%	-5.7%	·	?	6.31µM*
CN(C)c1ccc(/C=N\NC(=O)c2cnc3ccccc3c2)cc1	·	·	-12.1%[13.5 µM]	·	·
COc1ccc(C(=O)NC(=S)Nc2ccc(CN3CCCCC3)cc2)cc1Cl	10.1%	-12.9%	?	?	20µM*
Cc1ccc2nc(NC(=O)c3ccccn3)sc2c1	8.7%	-3.2%	-2.7%	1.12µM*	0.355µM*
CC(=O)CSc1nsc(SCC(C)=O)c1C#N	-14.7%	?	28.2µM*	?	?
COc1ccc(-c2ccc([C@H]3[C@@H]4C=CCC[C@@]4(C)C(=O)N3Cc3ccccc3)c(F)c2)cc1	31.6µM*	-5.0%	·	-5.0%	26.8%
CN1CCN(c2ncnc3c2ncn3[C@H]2CN(Cc3ccc(C(=O)O)cc3)C[C@@H](CO)O2)CC1	·	4.0%	·	·	·

Screens (PubChem)
